This is part of a sample that, as a whole, favours compounds with a hit. Of some 83,000 tested, about 20% had one in any assay.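 Treatment: one concentration, 48 hours, 96-well format. Scoring: percent growth, with anything below 10 considered active.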 Calls of active or inactive are those of the source.
system: HL-60(TB) leukemia; experiment: NCI-60 one-dose screen, 48 h (100 = growth as untreated, 0 = no growth, -100 = all killed); conditions: 10 µM unless noted

SMILES | growth
Fc1ccc2nc(-c3ccc(-c4noc(-c5ccc(Cl)cc5)n4)cc3)[nH]c2c1 | 88.7% (inactive)
COc1ccc2cc(-c3ccc(C(=O)NN)c(C)n3)ccc2c1 | 104% (inactive)
O=C1/C=C/[C@@H](O)[C@@H]2C[C@@H](O)C[C@H]2/C=C/CCC[C@H](CCc2ccc(C(F)(F)F)cc2)O1 | -10.1% (active)
NC(=N\N=C/c1cccc([N+](=O)[O-])c1)/C(N)=N\N=C/c1cccc([N+](=O)[O-])c1 | 104% (inactive)
NS(=O)(=O)c1ccc(CN2C(=O)c3cccc4cccc(c34)C2=O)cc1 | 98.6% (inactive)
CCC(=O)C(CC)c1cccc(OC)c1 (centres undefined) | 97.5% (inactive)
CC1=C[C@H]2c3c(c(O)c(O)c4oc(-c5ccccc5)cc(=O)c34)[C@H](c3cc(O)c(O)c4oc(-c5ccccc5)cc(=O)c34)[C@H]2C(C)(C)C1 | -30.1% (active)
COC(=O)c1c2c(c(C)[n+]([O-])c1C)C(=O)C(NCc1ccc(F)c(F)c1)=CC2=O | -23.6% (active)
C#CCn1cnc2c(Nc3cccc(NC(=O)CCl)c3)ncnc21 | 7.89% (active)
O=C1CSC(c2ccccc2O)N1c1nnc(Cn2cnnc2)o1 (centres undefined) | 61.1% (inactive)
CC1(O)CCCCCC1 | 92.7% (inactive)
CCSc1oc(C)nc1[P+](c1ccccc1)(c1ccccc1)c1ccccc1 | 7.21% (active)
CCOC(=O)c1c2c(c(C)n1Cc1ccc(OC)cc1)-c1oncc1CC2 | 91.9% (inactive)
OCC1OC(n2ccc3c2ncn2ncnc32)C(O)C1O (centres undefined) | -14.4% (active)
COc1cc2c(cc1OC)C(CC1(O)CCCCC1)N(S(=O)(=O)c1ccc(C)cc1)CC2 (centres undefined) | -25% [100 µM] (active)
CC[C@]12C=CCN3CC[C@@]4(c5ccc(OC)cc5N(C)[C@H]4[C@@](O)(C(=O)OC)[C@@H]1OC(=O)CCC[P+](c1ccccc1)(c1ccccc1)c1ccccc1)[C@@H]32 | -53.1% (active)
COc1cc2cc(Oc3ccc(NC(=O)Nc4cccc(C(F)(F)F)c4)cc3)c(C)nc2cc1OCCN1CCCCC1 | -51.9% (active)
Cc1nc2c(-c3cnc(N)nc3)nc(N3CCOCC3)nc2n1C(C)C | 10.8% (inactive)
CCN1CCN(c2nc3ccccc3c3c(=O)c4ccccc4sc23)CC1 | 76.4% (inactive)
Nc1ncnc2[nH]c(=O)[nH]c12 | 140% (inactive)

SMILES | growth
O=C(O)c1cn(C2CC2)c2cc(N3CCN(C(=O)Nc4nc(-c5ccc(Cl)cc5)cs4)CC3)c(F)cc2c1=O | -26.2% (active)
O=C1CCCN1C1CCN2CCCc3cccc1c32 (centres undefined) | 92.7% (inactive)
COc1ccc(N2CCN(c3ccc(NC4=C(Cl)C(=O)c5ncccc5C4=O)cc3)CC2)cc1 | 53% (inactive)
COc1cnc2c(c1)C(=O)c1c-2n(CCCNC(C)C)c(=O)c2cc(F)ccc12 | -38.7% (active)
CC(=O)Nc1nc(C)c(C(=O)N/N=C/N2CCOCC2)s1 | 188% (inactive)
CCOC(=O)/C(C#N)=C/c1cccc(C)c1 | 86.4% (inactive)
COc1cccc2c1C(=O)c1c(O)c3c(c(O)c1C2=O)C[C@@](O)(C(=O)CO)C[C@@H]3O[C@H]1C[C@H](N)[C@@H](O)[C@H](C)O1 | 3.13% (active)
OCC12CCCC(CO)(COC1)C2O (centres undefined) | 118% (inactive)
CCOC(=O)NC(Cc1ccccc1)c1ccccc1 (centres undefined) | 94.2% (inactive)
Cc1ccc2[nH]c(=O)c3c(c2c1)OC(N)=C(C#N)C31c2cc(Br)ccc2-c2ccc(Br)cc21 | 85.7% (inactive)
O=C(c1ccc(Cl)cc1Cl)N1c2ccccc2Sc2ccccc21 | 35.8% (inactive)
Cc1nc(Cl)c2c(n1)N(C)c1ccc(Cl)cc1C(C)C2 (centres undefined) | 72.2% (inactive)
CCOC(=O)c1ccc(N2NC(=O)/C(=C/c3ccc([N+](=O)[O-])o3)C2=O)cc1 | 85.5% (inactive)
Cc1[nH]c2ccccc2c1/C=N/Nc1ncnc2sc3c(c12)CCN(CC(=O)OC(C)(C)C)C3 | 12.5% (inactive)
CNC(=O)c1cc(-n2ccc3cc(NC(=O)c4ccc(N5CCOCC5)c(C(F)(F)F)c4)ccc32)ccn1 | 66.3% (inactive)
COc1ccc(NC(=O)C2CC3C=CC2C3)c([N+](=O)[O-])c1 (centres undefined) | 86.2% (inactive)
O=C1c2ccccc2C(=O)c2c(N=Nc3[nH]c(=S)[nH]c3O)cccc21 | -32.1% (active)
C[C@@H](N)c1ccc(C(=O)Nc2ccnc3[nH]ccc23)cc1 | 67.5% (inactive)
COc1cc(/C=C/C(=O)/C=C/c2ccc(-n3ccnc3C)cc2)ccc1O | 49.5% (inactive)
